# Laboratory results published in PubChem BioAssay (Tox21).
# Values without a mark were called inactive. Results filed as inconclusive are left out. Entries that show only a call come without a potency. Calls of active or inactive are those of the source. Unless noted, the call rests on the fitted dose curve; in most records, active means well fitted curve in the direction sought with a large enough effect in the repeat runs; inconclusive means weak or mixed curves; inactive means no such curve, though single readings can be large; an effect the other way counts as inactive or inconclusive.
# How the values were obtained:
# [1] = qHTS assay to identify small molecule antagonists of the estrogen receptor alpha (ER-alpha) signaling pathway using the BG1 cell line in the presence of 0.1 nM 17-beta-estradiol - cell viability counter screen (AID 1259241); further: nearly all actives have a fitted effect of over 40% in size
# Summary of the method: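 Cells were plated and left 24 hr, compounds in DMSO were pinned in, 17beta-estradiol was added to 0.1 nM final, and after 22 hr CellTiter-Fluor reagent was added for 30 min before fluorescence was read.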
# [2] = qHTS assay to identify small molecule antagonists of the androgen receptor (AR) signaling pathway using the MDA cell line in the presence of 0.5 nM R1881 - cell viability counter screen (AID 1259242); further: nearly all actives have a fitted effect of over 45% in size
# Summary of the method: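 qHTS format. MDA-kb2 (MMTV-luc, AR/GR responsive) + cpd + 0.5 nM R1881 final, 16 hr 37C/0% CO2 → CellTiter-Fluor 30 min → fluorescence intensity.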
# [3] = target: Estrogen receptor (Homo sapiens) (UniProt P03372); experiment: qHTS assay to identify small molecule antagonists of the estrogen receptor alpha (ER-alpha) signaling pathway using the BG1 cell line in the presence of 0.1 nM 17-beta-estradiol (AID 1259244); further: nearly all actives have a fitted effect of over 50% in size; further: potency means the concentration at half of the fitted maximal effect
# Sequence of Estrogen receptor (Homo sapiens) (P03372 whole entry, looked up): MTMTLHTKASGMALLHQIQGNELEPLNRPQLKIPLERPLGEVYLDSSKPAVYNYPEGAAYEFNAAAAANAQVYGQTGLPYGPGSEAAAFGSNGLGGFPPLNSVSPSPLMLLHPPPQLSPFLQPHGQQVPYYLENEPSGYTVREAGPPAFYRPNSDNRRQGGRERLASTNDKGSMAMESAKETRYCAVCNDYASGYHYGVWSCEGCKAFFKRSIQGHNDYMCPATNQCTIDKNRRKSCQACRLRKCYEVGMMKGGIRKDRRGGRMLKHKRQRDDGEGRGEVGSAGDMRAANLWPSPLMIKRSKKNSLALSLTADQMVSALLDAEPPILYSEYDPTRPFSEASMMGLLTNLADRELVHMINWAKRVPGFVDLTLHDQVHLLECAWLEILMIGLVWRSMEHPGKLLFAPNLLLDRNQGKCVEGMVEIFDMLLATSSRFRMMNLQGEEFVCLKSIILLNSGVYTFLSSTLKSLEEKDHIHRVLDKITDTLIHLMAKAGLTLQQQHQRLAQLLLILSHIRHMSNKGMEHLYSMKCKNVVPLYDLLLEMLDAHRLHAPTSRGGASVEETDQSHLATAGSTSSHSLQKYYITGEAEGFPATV
# Summary of the method: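 Reporter is a stably transfected luciferase under four estrogen responsive elements in VM7Luc4E2 cells expressing native full-length ER-alpha; inhibition of 0.1 nM (final) 17beta-estradiol-driven signal over 22 h is read by luminescence.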
# [4] = qHTS assay to identify small molecule HDAC inhibitors (AID 1259364);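 further: wild-type HCT-116 cells with endogenous class I/II HDAC activity; top concentration of the series differs between compounds; nearly all actives have a fitted effect of over 45% in size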
# Summary of the method: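 Quantitative high-throughput format: overnight-seeded HCT-116 cells got compounds for 2 hr at 37C; HDAC-Glo I/II reagent added, 30 min RT, luminescence measured.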
# [5] = qHTS assay to identify small molecule HDAC inhibitors - cell viability counter screen (AID 1259365); further: series mostly up to about 92 µM; nearly all actives have a fitted effect of over 50% in size
# Summary of the method: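 Counter screen in wild-type HCT-116 cells: compounds dissolved in DMSO are pin-transferred onto overnight-plated cells and left 2hr at 37C. ATP-based CellTiter-Glo luminescence then measures viable cells.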
# [6] = qHTS assay to identify small molecule agonists of the sonic hedgehog signaling (Shh) pathway - cell viability counter screen (AID 1259366); further: nearly all actives have a fitted effect of over 50% in size; further: potency means the concentration at half of the fitted maximal effect
# Summary of the method: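 Cells are plated at 2,000 per well and left 4hr at 37C, 5% CO2 before compound addition. After 23hr of treatment, CellTiter-Fluor reagent is added for 1hr at 37C and fluorescence is measured.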
# [7] = qHTS assay to identify small molecule antagonists of the sonic hedgehog signaling (Shh) pathway - cell viability counter screen (AID 1259367); further: nearly all actives have a fitted effect of over 55% in size
# Summary of the method: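 Viability was read by CellTiter-Fluor fluorescence in the same wells, reagent added 23 hr into compound treatment and incubated 1 hr at 37C. The 3T3 Gli1-Luc reporter cells (2,000/well) received conditioned medium after compound and ran 24 hr.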
# [8] = qHTS assay to identify small molecule agonists of the sonic hedgehog signaling (Shh) pathway (AID 1259368; calls by dose curve;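 further: NIH/3T3-derived 3T3Gli1-Luc cells carrying a stable Gli1-driven firefly luciferase reporter; series mostly up to about 92 µM; nearly all actives have a fitted effect of over 15% in size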)
# Summary of the method: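 Quantitative high-throughput format using a Gli1-driven firefly luciferase reporter line derived from NIH/3T3 cells. After a 24 hr compound treatment at 37 C and 5% CO2, luminescence reported Gli1 response element activity.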
# [9] = qHTS assay to identify small molecule antagonists of the sonic hedgehog signaling (Shh) pathway (AID 1259369; calls by dose curve; further: nearly all actives have a fitted effect of over 45% in size)
# Summary of the method: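 Stable Gli1-Luc reporter NIH/3T3 clone; quantitative HTS in stimulated mode with conditioned medium. Luminescence measured after 24hr compound treatment at 37 C.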
# [10] = qHTS assay to identify small molecule agonists of the estrogen receptor beta (ER-beta) signaling pathway - cell viability counter screen (AID 1259380); further: nearly all actives have a fitted effect of over 30% in size; further: potency means the concentration at half of the fitted maximal effect
# Summary of the method: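 Steps: plate ER-beta-UAS-bla HEK293T cells, rest 6 hr; add compounds in DMSO; incubate 16 hr at 37C, 5% CO2; add FRET substrate 2 hr; add CellTiter-Glo, wait 30 min at room temperature; read luminescence.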
# [11] = target: Estrogen receptor (Homo sapiens) (UniProt P03372); experiment: qHTS assay to identify small molecule agonists of the estrogen receptor alpha (ER-alpha) signaling pathway in the presence of an antagonist (AID 1259383; calls by dose curve; further: top concentration of the series differs between compounds; nearly all actives have a fitted effect of over 15% in size)
# Summary of the method: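 Readout was ERE-driven luciferase luminescence in VM7Luc4E2 cells, which express full-length ER-alpha endogenously. Compounds were tested at 15 concentrations for 22hr alongside 10.0nM ICI-182,780 (final concentration).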
# [12] = qHTS assay to identify small molecule agonists or antagonists of the thyroid stimulating hormone receptor (TSHR) signaling pathway - wild type cell line counter screen (AID 1259384; calls by dose curve)
# Summary of the method: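 Counter screen in untransfected Hek293: compounds (15-point titration, triplicate) plus phosphodiesterase inhibitor Ro20-1724 added after 18 h plating; 30 min RT. Intracellular cAMP via competitive d2/cryptate immunoassay, 1 h incubation.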
# [13] = qHTS assay to identify small molecule agonists of the androgen receptor (AR) signaling pathway in the presence of an antagonist - cell viability counter screen (AID 1259379);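 further: MDA-kb2 human breast cancer cells carrying an MMTV luciferase reporter; series mostly up to about 92 µM; nearly all actives have a fitted effect of over 25% in size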
# Summary of the method: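 Nilutamide-containing (3.0uM final) MDA-kb2 cultures, 3,000 cells/well, were treated with compounds across 15 concentrations. After 16 hr at 37C with no CO2, cell viability was determined by CellTiter-Fluor fluorescence in the luciferase assay wells.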
# [14] = qHTS assay to identify small molecule antagonists of the estrogen receptor beta (ER-beta) signaling pathway - cell viability counter screen (AID 1259382);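 further: HEK293T cells carrying ER-beta-UAS-bla reporter stimulated with estradiol; series mostly up to about 92 µM; nearly all actives have a fitted effect of over 55% in size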
# Summary of the method: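 Viability is scored by CellTiter-Glo luminescence (30 min, room temperature) in ER-beta-UAS-bla HEK293T wells already read for reporter fluorescence. Compound exposure lasts 16 hr at 37C alongside 1nM 17-beta-estradiol in charcoal-stripped serum medium.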
# [15] = target: Thyrotropin receptor (Homo sapiens) (UniProt P16473); experiment: qHTS assay to identify small molecule antagonists of the thyroid stimulating hormone receptor (TSHR) signaling pathway (AID 1259385; calls by dose curve; further: nearly all actives have a fitted effect of over 20% in size)
# Sequence of Thyrotropin receptor (Homo sapiens) (P16473 whole entry, looked up): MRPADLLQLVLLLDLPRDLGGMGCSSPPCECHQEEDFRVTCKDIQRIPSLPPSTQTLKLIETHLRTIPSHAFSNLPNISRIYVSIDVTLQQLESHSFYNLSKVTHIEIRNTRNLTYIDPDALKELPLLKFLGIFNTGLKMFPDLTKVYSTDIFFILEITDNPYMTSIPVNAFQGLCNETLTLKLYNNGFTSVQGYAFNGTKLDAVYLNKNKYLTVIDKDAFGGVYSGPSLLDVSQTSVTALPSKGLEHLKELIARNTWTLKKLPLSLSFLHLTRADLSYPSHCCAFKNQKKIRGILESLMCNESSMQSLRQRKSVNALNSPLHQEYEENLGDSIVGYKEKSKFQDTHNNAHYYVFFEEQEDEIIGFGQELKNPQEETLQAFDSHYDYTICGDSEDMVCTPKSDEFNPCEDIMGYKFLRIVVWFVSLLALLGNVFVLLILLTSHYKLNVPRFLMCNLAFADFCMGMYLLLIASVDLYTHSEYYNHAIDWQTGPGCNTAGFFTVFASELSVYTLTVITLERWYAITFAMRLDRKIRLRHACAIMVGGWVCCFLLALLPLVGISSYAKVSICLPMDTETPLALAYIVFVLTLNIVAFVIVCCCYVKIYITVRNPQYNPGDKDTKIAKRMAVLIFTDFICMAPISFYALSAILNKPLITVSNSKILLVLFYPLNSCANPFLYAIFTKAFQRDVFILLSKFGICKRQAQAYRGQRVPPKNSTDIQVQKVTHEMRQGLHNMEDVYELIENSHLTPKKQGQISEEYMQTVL
# Summary of the method: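 Antagonist mode: compound-treated TSHR-expressing HEK293 cells were stimulated with 1.5 ng/mL TSH (final) in presence of Ro20-1724 for 30 min at RT. HTRF cAMP detection after 1 h; each compound tested at 15 concentrations, triplicate.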
# [16] = target: Estrogen receptor beta (Homo sapiens) (UniProt Q92731); experiment: qHTS assay to identify small molecule agonists of the estrogen receptor beta (ER-beta) signaling pathway (AID 1259377; active means well fitted activation curve with a large enough effect in the signal ratio in the repeat runs, not every such curve was filed as active; the % refers to the signal ratio)
# Sequence of Estrogen receptor beta (Homo sapiens) (Q92731 whole entry, looked up, the tested form may be a part): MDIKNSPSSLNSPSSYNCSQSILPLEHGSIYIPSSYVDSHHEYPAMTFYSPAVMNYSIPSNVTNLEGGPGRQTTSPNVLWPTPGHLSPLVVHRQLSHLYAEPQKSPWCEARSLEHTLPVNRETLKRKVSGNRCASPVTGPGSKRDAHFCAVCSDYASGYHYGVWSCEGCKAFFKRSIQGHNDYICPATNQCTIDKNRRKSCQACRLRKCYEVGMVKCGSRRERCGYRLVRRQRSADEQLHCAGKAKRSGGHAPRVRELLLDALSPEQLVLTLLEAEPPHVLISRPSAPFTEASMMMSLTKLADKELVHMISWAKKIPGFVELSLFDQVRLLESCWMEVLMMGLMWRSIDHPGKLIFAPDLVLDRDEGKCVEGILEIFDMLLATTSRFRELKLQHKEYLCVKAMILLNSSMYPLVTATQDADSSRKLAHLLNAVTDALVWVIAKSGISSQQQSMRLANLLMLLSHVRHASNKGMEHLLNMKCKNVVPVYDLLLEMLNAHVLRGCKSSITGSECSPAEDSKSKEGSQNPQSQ
# Summary of the method: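 Agonist mode cell assay in GripTite HEK293T cells expressing an ER-beta fusion that drives beta-lactamase from an Upstream Activator Sequence; 16 hr compound exposure at 37C, then 2 h LiveBLAzer B/G FRET substrate at room temperature, fluorescence read-out.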
# [17] = target: Estrogen receptor beta (Homo sapiens) (UniProt Q92731); experiment: qHTS assay to identify small molecule antagonists of the estrogen receptor beta (ER-beta) signaling pathway (AID 1259378; active means well fitted inhibition curve with a large enough effect in the signal ratio in the repeat runs, not every such curve was filed as active; the % refers to the signal ratio)
# Summary of the method: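 Antagonist mode: compounds added to beta-lactamase reporter HEK293T ER-beta-UAS cells stimulated with E2 (1nM final), 16 hr at 37C. LiveBLAzer B/G FRET substrate, 2 hours room temperature, fluorescence read-out.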
Compound,Potency [1],Potency [2],Potency [3],Potency [4],outcome [5],Potency [6],Potency [7],outcome [8],Potency [9],Potency [10],Potency [11],Potency [12],Potency [13],Potency [14],Potency [15],Potency [16],Potency [17]
Cc1cccc(Oc2ccccc2)c1,inactive,inactive,66.8 µM (active),inactive,inactive,inactive,inactive,inactive,inactive,9.44 µM (active),inactive,inactive,,,,,
CCCCCCCCCCCCCCCBr,inactive,inactive,inactive,inactive,inactive,inactive,inactive,inactive,inactive,,inactive,inactive,inactive,inactive,inactive,,
N#CCCNCCC#N,inactive,inactive,inactive,inactive,inactive,inactive,inactive,inactive,inactive,inactive,inactive,inactive,inactive,inactive,,,
CN(C)CCCNCCCN,inactive,inactive,inactive,inactive,inactive,27.2 µM (active),inactive,inactive,,,inactive,,inactive,inactive,,inactive,inactive
CC(C)(C)c1ccc(OCC2CO2)cc1 (configuration not stated),inactive,inactive,inactive,inactive,inactive,,,inactive,inactive,,inactive,inactive,inactive,inactive,inactive,inactive,inactive
N#CCc1cccc(C(F)(F)F)c1,inactive,inactive,inactive,inactive,inactive,inactive,,inactive,inactive,inactive,inactive,,inactive,inactive,inactive,,
Oc1ccc2c(c1)OCO2,inactive,inactive,inactive,inactive,inactive,inactive,,inactive,,inactive,inactive,inactive,inactive,inactive,inactive,,
COc1ccc(OC)c(OC)c1,inactive,inactive,inactive,inactive,inactive,inactive,inactive,inactive,inactive,inactive,inactive,,inactive,inactive,inactive,,inactive
CC(C)(C)c1ccc(S)cc1,inactive,inactive,inactive,inactive,inactive,inactive,inactive,inactive,inactive,,,,inactive,inactive,inactive,inactive,
CC1=CC(=O)/C(=C(/C)O)C(=O)O1,inactive,inactive,inactive,inactive,inactive,,inactive,inactive,inactive,inactive,,inactive,inactive,inactive,inactive,inactive,inactive
SC1CCCC1,inactive,inactive,inactive,inactive,inactive,,inactive,inactive,inactive,inactive,inactive,inactive,inactive,inactive,inactive,inactive,inactive
O=C(O)C1CCC(C(=O)O)CC1 (configuration not stated),inactive,inactive,inactive,inactive,inactive,inactive,,inactive,inactive,inactive,,,inactive,inactive,inactive,inactive,inactive
CC(=O)[C@@]1(O)CC[C@H]2[C@@H]3C[C@H](C)C4=CC(=O)CC[C@]4(C)[C@H]3CC[C@@]21C,inactive,inactive,inactive,inactive,inactive,inactive,,inactive,,inactive,inactive,inactive,inactive,inactive,inactive,inactive,inactive
C[Si](C)O[Si](C)(C)O[Si](C)(C)O[Si](C)C,inactive,inactive,inactive,inactive,inactive,,inactive,inactive,inactive,inactive,,inactive,inactive,inactive,inactive,,
Nc1ccc(C(=O)N2CC3CC(CN(Cc4ccccc4)C3)C2)cc1,inactive,inactive,inactive,inactive,,inactive,inactive,inactive,inactive,,inactive,,inactive,inactive,inactive,inactive,inactive
Cc1cccc(C(C)(C)C)c1O,inactive,inactive,inactive,inactive,inactive,,inactive,inactive,inactive,inactive,inactive,,inactive,inactive,,inactive,inactive
N#Cc1cc2ccccc2c2ccccc12,inactive,inactive,inactive,inactive,inactive,inactive,,inactive,inactive,,inactive,inactive,inactive,inactive,inactive,,
CCCCC(CC)COCCCN (configuration not stated),inactive,inactive,inactive,inactive,inactive,inactive,inactive,inactive,inactive,,,inactive,inactive,,inactive,,
